# Bioassay records (PubChem)
# Shown are actives, neighbours in structure and some others; about 4.1% of the full set was active somewhere.
# DAX1 inh-1 – DAX1 (NR0B1) inhibitors, primary screen, cell-based, HEK293, Gal4-DAX1, luciferase luminescence; HEK293 Gal4-DAX1 luciferase reporter; inhibition, % at 6.75 µM; AID 504766, 2011; Nuclear receptor subfamily 0 group B member 1 (Homo sapiens), P51843; 0.99% of 340,000 active;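 active means inhibition above the mean over all tested compounds plus 3 SD, cut at about 4.2% in these data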;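 further: 0% = DAX1-transfected cells with DMSO and 100% = empty-vector control cells with DMSO; inhibition shows as a rise in luminescence from relieved DAX1 repression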
# hgDAF-12 ag – H. glycines DAF-12 receptor agonists, primary screen, cell-based, luminescence, HEK293, GAL4 fusion, UAS-luciferase; Nuclear hormone receptor DAF-12 (Heterodera glycines), GAL4 fusion; HEK293 GAL4-hgDAF12 UAS-luciferase reporter, agonist luminescence; normalized to butyrate control; activation, % at 6.8 µM; 1.8% of 370,000 active;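 active means activation above a cutoff set at the mean of all screened compounds plus 3 SD, cut at about 10% in these data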;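 further: 0% = DMSO wells and 100% = sodium butyrate wells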
# DAX1 inh-2 – DAX1 (NR0B1) inhibitors on StAR promoter, primary screen, cell-based, luminescence, SF-1 (NR5A1), full-length DAX-1; HEK293T StAR-luciferase reporter, SF-1/DAX-1 repression relief; inhibition, % at 6.8 µM; 1.1% of 370,000 active;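 active means inhibition above the mean over all tested compounds plus 3 SD, cut at about 3.6% in these data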;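 further: 0% = DAX-1 cells with DMSO and 100% = cells lacking DAX-1 with DMSO; higher inhibition means more luminescence from relief of DAX-1 repression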
# ssDAF12 agonist – S. stercoralis DAF-12 nuclear receptor activators, primary screen, cell-based, luminescence, HEK293, GRIP1 co-expression, lit1-tk-luc; Nuclear hormone receptor DAF-12 (Strongyloides stercoralis); HEK293 ssDAF-12/GRIP1 lit1-tk-luc reporter; % of 3 µM dafachronic acid response; activation, % at 6.8 µM; 1% of 370,000 active;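 active means activation above the mean over all tested compounds plus 3 SD, cut at about 0.9% in these data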;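 further: 0% = DMSO-only wells and 100% = 3 µM delta7-dafachronic acid wells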
# hcDAF12 agonist – H. contortus DAF-12 nuclear receptor activators, primary screen, cell-based, luminescence, HEK293, lit1-tk-luc reporter; 1.4% of 370,000 active; activation, % at 6.8 µM; HEK293 hcDAF-12 lit1-tk-luc reporter; 0% DMSO, 100% Δ7-dafachronic acid;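 active means activation above the mean of all tested compounds plus 3 SD, cut at about 5.5% in these data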;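 further: 100% = response to 3 µM Δ7-dafachronic acid high control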
# LXR ag – LXR agonists, Gal4 luciferase reporter, confirmation, counter-screen for hcDAF-12 agonist project, cell-based, luminescence, HEK293, H. contortus campaign; shares compounds with hcDAF12 agonist; HEK293 Gal4-LXR tk-luc reporter, 24 h; normalized: DMSO 0%, positive control 100%; activation, % at 6.8 µM; 3,400 tested, under 10 active;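 active means mean percent activation of the reporter above a cutoff set as the average over tested compounds plus their standard deviation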
# Target sequence (P55055 whole entry, looked up, the tested form may be a part): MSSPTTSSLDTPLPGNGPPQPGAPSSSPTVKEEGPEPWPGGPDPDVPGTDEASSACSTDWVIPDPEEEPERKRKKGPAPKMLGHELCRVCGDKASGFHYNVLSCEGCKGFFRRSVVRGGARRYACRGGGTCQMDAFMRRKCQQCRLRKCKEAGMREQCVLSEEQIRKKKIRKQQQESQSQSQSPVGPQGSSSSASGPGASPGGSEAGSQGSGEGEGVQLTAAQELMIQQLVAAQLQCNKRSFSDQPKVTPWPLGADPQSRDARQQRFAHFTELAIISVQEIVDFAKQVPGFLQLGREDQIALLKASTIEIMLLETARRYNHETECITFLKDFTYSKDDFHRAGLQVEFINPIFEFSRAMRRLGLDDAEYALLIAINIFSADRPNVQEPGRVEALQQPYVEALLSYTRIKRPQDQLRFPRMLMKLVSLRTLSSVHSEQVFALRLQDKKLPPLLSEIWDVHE
# hcDAF12 conf – H. contortus DAF-12 receptor agonists, confirmation, cell-based, luminescence, HEK293, lit1-tk-luc, triplicate; HEK293 hcDAF-12 lit1-tk-luc reporter; % of Δ7-dafachronic acid response; AID 743032, 2013; shares compounds with hcDAF12 agonist; activation, % at 6.8 µM; 61% of 3,400 active;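 active means mean activation across triplicate tests above the threshold derived from the earlier primary screen, cut at about 5.5% in these data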;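 further: 0% = DMSO only wells and 100% = 3 µM Δ7-dafachronic acid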
# * = called active by the depositor; nt = no result given.
SMILES,DAX1 inh-1,hgDAF-12 ag,DAX1 inh-2,ssDAF12 agonist,hcDAF12 agonist,LXR ag,hcDAF12 conf
Cc1ccc(Nc2ncccc2C(=O)NCc2cccs2)c(C)c1,-0.8,-2.5,-0.2,0.3,0.9,nt,nt
Cc1cc(C)cc(OC(C)CCN2CCC(C(O)(c3ccccc3)c3ccccc3)CC2)c1 (stereo not drawn),nt,3.0,-0.1,-1.4,0.8,nt,nt
CC(=O)c1cccc(NS(=O)(=O)c2ccc(N/C=C\C(=O)c3ccc(C)cc3)cc2)c1,-2.5,3.3,0.7,-0.2,1.0,nt,nt
CCc1nnc(NC(=O)C=C(C)C)s1,2.2,8.4,1.6,0.1,1.3,nt,nt
O=C(c1ccc(CNc2c(NC3CCCCC3)c(=O)c2=O)cc1)N1CCc2ccccc21,1.3,7.6,0.1,1.1*,7.4*,-0.3,1.3
C=CCOc1c(CNc2cccc(C(=O)O)c2)cccc1OC,1.3,9.3,2.6,0.2,7.3*,0.5,2.8
COC(=O)[C@]12C[C@H](CC(=O)NCCC(C)C)C(=O)N(Cc3ccc4c(c3)OCO4)C1=C[C@H](COCc1ccccc1)O[C@@H]2C,nt,1.6,-0.8,-0.8,2.3,nt,nt
CN1c2ccsc2/C(=N/Nc2ccc(F)cc2)CS1(=O)=O,5.9*,9.4,1.6,4.7*,7.1*,0.6,9.1*
CC(=O)/C(=N\Nc1ccccc1)Sc1nncn1C,0.8,2.1,0.4,0.2,8.4*,-0.1,3.2
O=C(Nc1nnc(SCc2ccc(Cl)cc2)s1)c1ccco1,-0.4,4.2,0.0,0.9,6.9*,-0.2,0.0
COc1cc(OC)cc(C(C)c2ccc(-c3ccccc3)cc2)c1 (stereo not drawn),nt,-1.7,nt,-1.4,-2.0,nt,nt
COc1ccc2c(=O)c(-c3nc(C)cs3)coc2c1,0.2,13.8*,4.1*,1.1*,7.0*,1.9,14.3*
Cc1cc(C)c(C)c(OCC(=O)O/N=C(\N)c2ccccn2)c1,0.1,0.9,0.1,-1.2,-1.4,nt,nt
CC1=CC2=NC(=O)/C(=C\c3cccn3CCOc3ccccc3C)C(=N)N2O1,1.2,-2.2,-1.1,-1.8,-3.7,nt,nt
CC(C)CCNC(=O)C1CC(c2ccccc2[N+](=O)[O-])=NO1 (stereo not drawn),1.9,3.6,0.4,0.3,7.2*,0.1,4.3
CC1CCc2nc(/C(C#N)=C/c3cccnc3)sc2C1 (stereo not drawn),6.4*,13.3*,3.8*,0.3,7.1*,1.0,5.2
COc1ccc(CNCC#CC2=CCCCC2)c(OC)c1,nt,2.5,0.6,-0.7,-0.6,nt,nt
O=C(CSc1nnc2ccccn12)N1CCc2ccccc21,1.7,13.2*,2.8,-0.1,7.3*,0.6,5.7*
CSc1ccc(C2NN=C(c3ccccc3)S2)cc1 (stereo not drawn),nt,15.4*,3.5,2.3*,12.0*,2.1,13.8*
O=C(NCC1CCCO1)/C(=C/c1ccccc1)NC(=O)c1ccccc1 (stereo not drawn),-1.7,3.6,-0.5,-0.9,0.1,nt,nt
Cc1ccc(-c2cc(C(F)F)n3ncc(C(=O)N4CCCc5ccccc54)c3n2)cc1,1.4,0.4,0.2,-0.8,6.6*,-0.4,-0.9
Cc1ccnc(NC(=O)Nc2cccc(F)c2)c1,-0.6,17.0*,3.7*,1.5*,16.4*,2.0,14.6*
